Here are results for 105 compounds from PubChem BioAssay AID862 (The Scripps Research Institute Molecular Screening Center, 2007).

Each structure is given as a SMILES string. About 1,700 (0.89%) of roughly 190,000 compounds were called active. Many of the other results were omitted from the sample, so actives are more common in it than they were. A number with no mark means an inactive call.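 The calls were made as follows: active = inhibition above the mean inhibition across all screened compounds plus 3 SD (cut at about 44% in these data); inactive = the rest.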

By inhibition is commonly meant the drop in the measured response relative to a control, in per cent.

The nature of this test: blockers of STAT3 transcriptional signaling – U3A cells, luciferase, luminescence, MLSCN library, primary screen (AID 862).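 Also: 0% = DMSO only wells and 100% = 100 µM nifuroxazide control wells.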 The note with it: IL-6 STAT3-luciferase reporter, at 5.5 µM, active compounds read high, host cell line lacks STAT1. A general note: A reporter such as luciferase makes a cellular process visible.
In the case of `Fc1ccc2[nH]c3c(N4CCSCC4)ncnc3c2c1`, the inhibition was 22.8%.

In the case of `CS(=O)(=O)N(Cc1ccccc1Cl)c1ccc(C(=O)NCc2cccnc2)cc1`, the inhibition was -0.3%.

For `O=C1CCCc2c1nc(-c1cccc(Cl)c1)n2O`, the inhibition is -13.1%.

As for `COc1ccc(C2=NOC(COC(=O)c3ccc4ccccc4n3)C2)cc1` (stereo not given), the inhibition is -2.7%.

As to `CCOc1cc(NC(=O)c2ccccn2)c(OCC)cc1NC(=O)c1ccc(OC)cc1`, the inhibition is 13.8%.

Take `Cc1cc(=O)oc(C)c1C(=O)N1CCCCC1`: the inhibition is 6.3%.

Regarding `c1ccc(C2CNCc3c2ccc2ccccc32)cc1` (stereo not given), the inhibition is 3.3%.

For `O=C(NCc1cccnc1)c1nc(-c2cccs2)no1`, the inhibition is 1.9%.

With `O=C(Nc1ccccc1Cc1ccccc1)c1ccc2c(c1)SC1=NS(=O)(=O)CCN12`, the inhibition is -8.5%.

For the compound `COc1ccc(C2=Nc3cc(C)ccc3OC2)cc1`, the inhibition is 66.7% (active).

As to `Cc1cc(NC(=O)CN2C(=O)NC(C)(CCc3ccccc3)C2=O)no1` (stereo not given), the inhibition is -5.6%.

Take `CCCOc1ccc(C(=O)NCCc2ccccc2)cc1`: the inhibition was 50.3% (active).

Take `Cc1ccc(NC(=O)CN(C)CC(=O)Nc2cccc(F)c2)cc1[N+](=O)[O-]`: the inhibition was 46.8% (active).

Take `COC(=O)CSc1ncnc2c1cnn2-c1ccc(C)cc1C`: the inhibition was 23.1%.

For `O=C(Nc1nc2ccc([N+](=O)[O-])cc2s1)c1ccc(S(=O)(=O)N2CCCc3ccccc32)cc1`, the inhibition is 21.1%.

Turning to `COc1ccc(-c2nn(C)c(=O)c3ccccc23)cc1NC(=O)COc1ccccc1`, the inhibition was 38.1%.

As for `Brc1ccc2nc(N3CCCC3)sc2c1`, the inhibition was 30.3%.

For the compound `Cc1ccc(CCCOC(=O)C[N+]2(C)CCCC2)cc1`, the inhibition is -9.5%.

For the compound `Cc1cc(C(=O)CSc2nc(N)cc(=O)[nH]2)c(C)n1-c1cccc(F)c1`, the inhibition is 20.1%.

With `CCc1ccc(CN(C)Cc2nc(Cc3ccccc3)no2)nc1`, the inhibition was -2.9%.

`O=C(NC1(C(F)(F)F)NC(=O)N(C2CCCCC2)C1=O)c1ccco1` (stereo not given): the inhibition is 12.1%.

As to `COc1ccc(-c2nc3cc([N+](=O)[O-])ccc3o2)cc1OC`, the inhibition was 20.3%.

As for `O=C(CC(=O)Nc1ccc(Cl)c(Cl)c1)N/N=C/c1ccc(O)cc1`, the inhibition was -5%.

With `O=C(CN1C(=O)c2ccccc2S1(=O)=O)N1CCc2ccccc21`, the inhibition was 89.1% (active).

For `Cc1cc[n+](-c2[nH]c(=O)sc2/C=N/NC(=O)c2ccccc2[O-])cc1C`, the inhibition is 6.7%.

Regarding `Cc1cc(C)c2nc(NC(=O)c3ccc4c(c3)OCO4)sc2c1`, the inhibition was 6.8%.

For the compound `CCC(=O)OCCNc1nc(-c2ccccc2)nc2ccccc12`, the inhibition was 1.5%.

On to `Cc1ccc2nc(-c3ccc(NC(=O)CN(C)S(=O)(=O)c4ccccc4)cc3)sc2c1`, for which the inhibition was 49.8% (active).

Regarding `O=c1c2ccccc2nc2n1C1(CCCCC1)Cc1ccccc1-2`, the inhibition is -3.8%.

`Cc1ccc(Cn2ccc(NC(=O)c3cc(C(C)C)on3)n2)cc1`: the inhibition was 15.3%.

Regarding `O=c1c2c(nc3nc[nH]n13)CCC2`, the inhibition was -1.5%.

As to `COc1ccc(-c2noc(-c3ccc(C)cc3)n2)cc1`, the inhibition is 11.2%.

With `O=C(CCc1ccccc1)NCCc1cccs1`, the inhibition is 4.7%.

Turning to `OCCNCc1cccc(OCc2ccccc2Cl)c1`, the inhibition was -9.4%.

Take `O=C(c1cn(-c2ccccc2)nc1-c1cc2ccccc2oc1=O)N1CCOCC1`: the inhibition was 11.6%.

Regarding `O=C(CP(=O)(c1ccccc1)c1ccccc1)N1CCOCC1`, the inhibition is 6.3%.

Regarding `COc1ccc(NC(=O)c2cc3nc(-c4ccccc4)cc(C)n3n2)cc1OC`, the inhibition was 17.9%.

`O=C(NCCOc1ccccc1)c1ccccc1`: the inhibition was 20.1%.

For `O=C(Nc1nc2ccccc2s1)c1ccc2c(c1)OCO2`, the inhibition was 61.3% (active).

As to `CC(=O)Nc1cccc(C(=O)Nc2nc(C)cs2)c1`, the inhibition is 10.2%.

As to `CCS(=O)(=O)Nc1ccc(C2=NN(C(C)=O)C(c3cccs3)C2)cc1` (stereo not given), the inhibition was 6.9%.

As to `Cc1cccc(C(=O)N2CCCN(C(=O)c3cccc(C)c3)CC2)c1`, the inhibition is 3.3%.

For the compound `Cc1noc(C)c1/C=N/Nc1ccc2ccccc2n1`, the inhibition is -21.3%.

For the compound `COc1cc(SC)ccc1C(=O)Nc1cc(C)ccn1`, the inhibition is 55.6% (active).

Consider `COc1ccc(OC)c(N=Cc2c(O)[nH]c3ccccc23)c1`, for which the inhibition is 22.7%.

In the case of `FC(F)(F)c1cccc(Nc2ncnc3ccccc23)c1`, the inhibition is 16.5%.

In the case of `O=[N+]([O-])c1ccc2oc(-c3cccc(O)c3)nc2c1`, the inhibition was 1.8%.

With `Cc1cccc(N(CC(=O)Nc2ccc(-c3nc4ccc(C)cc4s3)cc2)S(C)(=O)=O)c1`, the inhibition was 28%.

Regarding `Cc1ccccc1-n1nc(SCC(=O)O)sc1=S`, the inhibition was 3.4%.

With `COc1cccc(NC(=O)Cn2c3ccccc3c3nc4n(c(=O)c32)CCS4)c1`, the inhibition is 12.7%.

For `O=C(Nc1cccnc1)c1noc2c1CCCCC2`, the inhibition was 43.9% (active).

Take `Cc1cc(C(=O)Cn2cnc3cc([N+](=O)[O-])ccc3c2=O)c(C)n1CC1CCCO1` (stereo not given): the inhibition is 8.2%.

In the case of `Cn1c(-c2ccc(C(=O)c3ccccc3)s2)nc2ccccc21`, the inhibition is 49.1% (active).

As to `Cc1ccc(-c2csc(NC(=O)c3cnccn3)n2)cc1C`, the inhibition is 15.5%.

For `N/C(=N\OC(=O)c1ccc2c(c1)OCO2)c1ccc(Br)cc1`, the inhibition was 9.8%.

Take `CCCCCC(=O)Nc1ccc2oc(-c3ccncc3)nc2c1`: the inhibition was 21.8%.

For the compound `S=C(NN=C1CCN(Cc2ccccc2)CC1)NC1CCCCC1`, the inhibition is -0.1%.

Turning to `CCOc1ccc(-c2nnc(-c3ccco3)o2)cc1`, the inhibition was 77.6% (active).

For `COc1ccc(/C=C/C2=CC(C)(C)NC(=S)N2)c(OC)c1`, the inhibition was 9.7%.

For the compound `Cc1ccc(-c2csc(NC(=O)c3cccs3)n2)cc1`, the inhibition was 12.6%.

As to `COc1ccc(S(=O)(=O)Nc2cccnc2)c(Cl)c1Cl`, the inhibition was 5.5%.

`CCc1ccc(-n2c(SCc3cc(=O)n4cc(Br)ccc4n3)nc3[nH]ncc3c2=O)cc1`: the inhibition was 9.7%.

`CCCNC(=O)c1c(N)n(-c2ccc(S(N)(=O)=O)cc2)c2nc3ccccc3nc12`: the inhibition is 21.5%.

As for `CCN(CCCNC(=O)CSc1cc(=O)n(C)c2cc(Cl)ccc12)Cc1ccccc1`, the inhibition was 5.2%.

Regarding `O=C(Oc1ccc(-c2nc(-c3ccccn3)no2)cc1)c1ccccc1`, the inhibition is 76.7% (active).

Regarding `CCCOC(=O)c1[nH]c2c(c1C)C(=O)CC(c1cc(OC)c(OC)c(OC)c1)C2` (stereo not given), the inhibition was 47.1% (active).

Regarding `O=C(O)c1ccc(N/N=C/c2ccc3ncccc3c2)cc1`, the inhibition was 69.5% (active).

For the compound `COc1ccc(S(=O)(=O)Nc2ccc3oc(C)c(C(C)=O)c3c2)cc1`, the inhibition is 46% (active).

In the case of `COc1ccccc1CNC(=O)CCn1c(=O)sc2ccccc21`, the inhibition is -0.6%.

Turning to `COc1ccc(C(=O)Nc2ccc(-n3nncc3C(C)(C)C)cc2)cc1`, the inhibition was -0.3%.

As for `CCn1c2ccccc2c2cc(NC(=O)COC(=O)c3cc(S(=O)(=O)N4CCCCC4)ccc3Cl)ccc21`, the inhibition was 4%.

In the case of `Cn1c(-c2ccco2)nc2cc3ccccc3cc21`, the inhibition was 79.1% (active).

With `COc1ccc(C(=O)Nc2ccccc2C(=O)N/N=C/c2ccc(O)c(OC)c2)cc1`, the inhibition is 106% (active).

As for `O=c1cc(O)c(-c2cccc(C(F)(F)F)c2)c(Cl)[nH]1`, the inhibition was 5.9%.

In the case of `O=C(Nc1cccc(S(=O)(=O)Nc2ccc(Cl)cc2)c1)c1ccc2c(c1)OCCO2`, the inhibition is 44.7% (active).

`COc1ccc(C(=O)NC(=S)Nc2ccc(Cl)cn2)cc1OC`: the inhibition is 20.4%.

Turning to `C1CC1Cc1noc(CN2CCN(CC3CC3)CC2)n1`, the inhibition was 2.5%.

With `O=C(COC(=O)c1n[nH]c2ccccc12)NCc1ccccc1`, the inhibition is 5.8%.

With `Cc1ccc(-c2cc(C(=O)N/N=C/C=C/c3ccco3)c3ccccc3n2)cc1C`, the inhibition is 46.8% (active).

As to `CCOC(=O)c1[nH]c2c(c1C)C(=O)CC(c1ccc(N(C)C)cc1)C2` (stereo not given), the inhibition was -3.7%.

Regarding `CCOc1ccc(NS(=O)(=O)c2ccc(C)c(C(N)=O)c2)cc1`, the inhibition was 20.3%.

As to `CC(=O)NCCc1nc2cc(NC(=O)c3ccccc3)ccc2n1C`, the inhibition is 15.8%.

Take `CCN(CC)c1ccc(/C=N/Nc2nc(C)cc(=O)[nH]2)cc1`: the inhibition was 46.4% (active).

As for `CCNC(=S)NNC(=O)c1ccc2ncccc2c1`, the inhibition is 7.8%.

As to `[O-][n+]1c2c(nn1-c1ccc(Cl)c(Cl)c1)-c1nonc1CC2`, the inhibition is 5.8%.

On to `CCOC(=O)/C(=N\Nc1ccccc1Cl)N(C)C1CCS(=O)(=O)C1` (stereo not given), for which the inhibition was 5.4%.

As to `COc1ccc(C)cc1NC(=O)NCc1ccccn1`, the inhibition was 15%.

Regarding `COc1cc(C(=O)NCc2ccc(-n3cccc3)cc2)cc(OC)c1OC`, the inhibition was 6.8%.

Consider `Cc1csc(NC(=O)Nc2ccccc2[N+](=O)[O-])n1`, for which the inhibition was -24.9%.

Turning to `COCCn1c(C)cc(C2=NNC(=Nc3ccc(F)cc3)SC2)c1C`, the inhibition was -33.4%.

Take `CC1CCCN(S(=O)(=O)c2ccc(N(C(=O)c3cnccn3)C(C(=O)NC3CCCCC3)c3cccs3)cc2)C1` (stereo not given): the inhibition is 5.3%.

For `Cc1ccsc1C(=O)OCC(=O)c1cc(C)n(CC2CCCO2)c1C` (stereo not given), the inhibition is 95.8% (active).

With `O=C(Nc1ccc2c(c1)OCCO2)c1ccc(Cl)c(S(=O)(=O)N2CCCCC2)c1`, the inhibition was 25.5%.

For the compound `CN(C)CCOCCOc1ccc(Cl)c2ccccc12`, the inhibition was 9.5%.

As to `O=C(Nc1ccccc1F)c1ccc(Cn2cc(Br)cn2)cc1`, the inhibition is 14.9%.

`O=C1NC(Nc2nc3ccccc3s2)(C(F)(F)F)C(=O)N1C1CCCCC1` (stereo not given): the inhibition is 48.9% (active).

`O=C(/C=C/c1ccccc1[N+](=O)[O-])OC1CCCCC1=O` (stereo not given): the inhibition is 4.5%.

For `COc1ccc(C(=O)Nc2nncs2)c(OC)c1`, the inhibition is 8.6%.

For the compound `CCC(=O)Nc1ccc2c(c1)nc(CCN1CCN(C)CC1)n2C`, the inhibition is 9.8%.

Regarding `CCc1c(C)nc2c(OC)cccc2c1Cl`, the inhibition is 3.4%.

As to `CCOc1cccc(/C=C/c2ccc3ccccc3n2)c1OC(C)=O`, the inhibition is 58.6% (active).

In the case of `Cc1ccc(-c2cn(S(=O)(=O)c3cccc([N+](=O)[O-])c3)nc2N)cc1`, the inhibition is 12.3%.

Consider `O=C(N/N=C/C=C/c1ccco1)c1cccs1`, for which the inhibition is -6.8%.

Consider `Cc1ccc(-n2cc3ccc([N+](=O)[O-])cc3n2)cc1`, for which the inhibition was 38.8%.

Regarding `CN(C)C(CNC(=O)c1cccc(C#N)c1)c1ccco1` (stereo not given), the inhibition was 5.3%.
